# Values joined by “and” are separate entries in the source; they are usually repeats but may differ in a detail not shown here. Equal entries are not always repeated. Compounds without any hit were thinned out: in the full panel of roughly 83,000, 20% have a hit.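 Assay: single dose, 48 h. Readout: percent growth (0 = no net growth; negative = cell death). Active: <10.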 Values without a mark were called inactive. Active and inactive are the calls of the source.
# How the values were obtained:
# Assay in all cases: NCI-60 one-dose screen, 48 h (100 = growth as untreated, 0 = no growth, -100 = all killed)
# NCI-H23 lung = test system: NCI-H23 lung
# NCI-H226 lung = test system: NCI-H226 lung
# NCI-H322M lung = test system: NCI-H322M lung
# NCI-H460 lung = test system: NCI-H460 lung
# HOP-92 NSCLC = details: 10 µM unless noted
# NCI-H522 lung = details: 10 µM unless noted
# A549/ATCC NSCLC = test system: A549/ATCC NSCLC
# 786-0 renal = test system: 786-0 renal
# COLO 205 colon = test system: COLO 205 colon
# DU-145 prostate = test system: DU-145 prostate
# K-562 leukemia = test system: K-562 leukemia
# MALME-3M melanoma = test system: MALME-3M melanoma
# MDA-MB-231 breast = test system: MDA-MB-231 breast
# RXF 393 renal = test system: RXF 393 renal
# SF-268 CNS = test system: SF-268 CNS
# SF-295 CNS = test system: SF-295 CNS
# SF-539 CNS = test system: SF-539 CNS
# UACC-257 melanoma = details: 10 µM unless noted
# M14 melanoma = test system: M14 melanoma
# HOP-62 NSCLC = details: 10 µM unless noted
smiles,measurement,setting,value
O=c1ccn2c(n1)OC1CC2OC1COC(c1ccccc1)(c1ccccc1)c1ccccc1 (configuration not stated),growth,NCI-H23 lung; 10 µM,116%
same,growth,NCI-H23 lung; 100 µM,99.6%
same,growth,NCI-H226 lung; 10 µM,102%
same,growth,NCI-H226 lung; 100 µM,90.5%
same,growth,NCI-H322M lung; 10 µM,106%
same,growth,NCI-H322M lung; 100 µM,49.9%
same,growth,NCI-H460 lung; 10 µM,106%
same,growth,NCI-H460 lung; 100 µM,94.5%
same,growth,HOP-92 NSCLC,72.4% [100 µM]
same,growth,NCI-H522 lung,60.7% [100 µM]
same,growth,A549/ATCC NSCLC; 10 µM,93.5%
same,growth,A549/ATCC NSCLC; 100 µM,83%
same,growth,786-0 renal; 10 µM,113%
same,growth,786-0 renal; 100 µM,86.1%
same,growth,COLO 205 colon; 10 µM,112%
same,growth,COLO 205 colon; 100 µM,115%
same,growth,DU-145 prostate; 10 µM,115%
same,growth,DU-145 prostate; 100 µM,99.1%
same,growth,K-562 leukemia; 10 µM,102%
same,growth,K-562 leukemia; 100 µM,50.4%
same,growth,MALME-3M melanoma; 10 µM,119%
same,growth,MALME-3M melanoma; 100 µM,95%
same,growth,MDA-MB-231 breast; 10 µM,111%
same,growth,MDA-MB-231 breast; 100 µM,82.1%
same,growth,RXF 393 renal; 10 µM,107%
same,growth,RXF 393 renal; 100 µM,75.8%
same,growth,SF-268 CNS; 10 µM,119%
same,growth,SF-268 CNS; 100 µM,76.3%
same,growth,SF-295 CNS; 10 µM,118%
same,growth,SF-295 CNS; 100 µM,67.1%
same,growth,SF-539 CNS; 10 µM,110%
same,growth,SF-539 CNS; 100 µM,48.8%
same,growth,UACC-257 melanoma,93.8% [100 µM]
same,growth,M14 melanoma; 10 µM,112%
same,growth,M14 melanoma; 100 µM,46.1%
CCCCCCCCCCCCCCCCC(=O)O,growth,NCI-H23 lung; 10 µM unless noted,97.6%
same,growth,NCI-H226 lung; 10 µM unless noted,101%
same,growth,NCI-H322M lung; 10 µM unless noted,98%
same,growth,HOP-62 NSCLC,104%
same,growth,NCI-H460 lung; 10 µM unless noted,108%
same,growth,HOP-92 NSCLC,110%
same,growth,NCI-H522 lung,102%
same,growth,A549/ATCC NSCLC; 10 µM unless noted,104%
same,growth,786-0 renal; 10 µM unless noted,97.7%
same,growth,COLO 205 colon; 10 µM unless noted,114%
same,growth,DU-145 prostate; 10 µM unless noted,107%
same,growth,K-562 leukemia; 10 µM unless noted,89.5%
same,growth,MALME-3M melanoma; 10 µM unless noted,98.3%
same,growth,MDA-MB-231 breast; 10 µM unless noted,105%
same,growth,RXF 393 renal; 10 µM unless noted,99.5%
same,growth,SF-268 CNS; 10 µM unless noted,102%
same,growth,SF-295 CNS; 10 µM unless noted,104%
same,growth,SF-539 CNS; 10 µM unless noted,106%
same,growth,UACC-257 melanoma,101%
same,growth,M14 melanoma; 10 µM unless noted,104%
O=C(c1ccccc1)C1(Br)CCCCC1,growth,NCI-H23 lung; 10 µM unless noted,98%
same,growth,NCI-H226 lung; 10 µM unless noted,87.5%
same,growth,NCI-H322M lung; 10 µM unless noted,93.4%
same,growth,HOP-62 NSCLC,96%
same,growth,NCI-H460 lung; 10 µM unless noted,105%
same,growth,HOP-92 NSCLC,88.1%
same,growth,NCI-H522 lung,95.6%
same,growth,A549/ATCC NSCLC; 10 µM unless noted,96.8%
same,growth,786-0 renal; 10 µM unless noted,91.5%
same,growth,COLO 205 colon; 10 µM unless noted,129%
same,growth,DU-145 prostate; 10 µM unless noted,105%
same,growth,K-562 leukemia; 10 µM unless noted,98%
same,growth,MALME-3M melanoma; 10 µM unless noted,95.1%
same,growth,MDA-MB-231 breast; 10 µM unless noted,94.3%
same,growth,RXF 393 renal; 10 µM unless noted,113%
same,growth,SF-268 CNS; 10 µM unless noted,92%
same,growth,SF-295 CNS; 10 µM unless noted,93.4%
same,growth,SF-539 CNS; 10 µM unless noted,93.5%
same,growth,UACC-257 melanoma,98.7%
CCOC(C)=N,growth,NCI-H23 lung; 10 µM unless noted,105%
same,growth,NCI-H226 lung; 10 µM unless noted,112%
same,growth,NCI-H322M lung; 10 µM unless noted,146%
same,growth,HOP-62 NSCLC,101%
same,growth,NCI-H460 lung; 10 µM unless noted,114%
same,growth,HOP-92 NSCLC,89.7%
same,growth,NCI-H522 lung,87.3%
same,growth,A549/ATCC NSCLC; 10 µM unless noted,101%
same,growth,786-0 renal; 10 µM unless noted,100%
same,growth,COLO 205 colon; 10 µM unless noted,122%
same,growth,DU-145 prostate; 10 µM unless noted,118%
same,growth,K-562 leukemia; 10 µM unless noted,102%
same,growth,MALME-3M melanoma; 10 µM unless noted,177%
same,growth,MDA-MB-231 breast; 10 µM unless noted,106%
same,growth,RXF 393 renal; 10 µM unless noted,114%
same,growth,SF-268 CNS; 10 µM unless noted,106%
same,growth,SF-295 CNS; 10 µM unless noted,121%
same,growth,SF-539 CNS; 10 µM unless noted,106%
same,growth,UACC-257 melanoma,104%
same,growth,M14 melanoma; 10 µM unless noted,97.5%
CCN(CC)CCNC(=O)c1ccc(NCN2C(=O)NC(c3ccccc3)(c3ccccc3)C2=O)cc1,growth,NCI-H23 lung; 10 µM unless noted,97.1% and 103%
same,growth,NCI-H226 lung; 10 µM unless noted,95.6% and 100%
same,growth,NCI-H322M lung; 10 µM unless noted,112% and 106%
same,growth,HOP-62 NSCLC,116% and 99.7%
same,growth,NCI-H460 lung; 10 µM unless noted,101% and 114%
same,growth,HOP-92 NSCLC,86.2% and 105%
same,growth,NCI-H522 lung,108% and 106%
same,growth,A549/ATCC NSCLC; 10 µM unless noted,95.3% and 107%
same,growth,786-0 renal; 10 µM unless noted,101% and 115%
same,growth,COLO 205 colon; 10 µM unless noted,124% and 103%
same,growth,DU-145 prostate; 10 µM unless noted,108% and 122%
same,growth,K-562 leukemia; 10 µM unless noted,110% and 108%
same,growth,MALME-3M melanoma; 10 µM unless noted,96.1%
same,growth,MDA-MB-231 breast; 10 µM unless noted,114% and 103%
same,growth,RXF 393 renal; 10 µM unless noted,106% and 118%
same,growth,SF-268 CNS; 10 µM unless noted,102% and 101%
same,growth,SF-295 CNS; 10 µM unless noted,94.1%
same,growth,SF-539 CNS; 10 µM unless noted,104%
same,growth,UACC-257 melanoma,100% and 106%
COc1ccc(CCl)c(C)c1OC,growth,NCI-H23 lung; 10 µM unless noted,96.2%
same,growth,NCI-H226 lung; 10 µM unless noted,95.8%
same,growth,NCI-H322M lung; 10 µM unless noted,95.8%
same,growth,HOP-62 NSCLC,104%
same,growth,NCI-H460 lung; 10 µM unless noted,103%
same,growth,HOP-92 NSCLC,86.1%
same,growth,NCI-H522 lung,99.8%
same,growth,A549/ATCC NSCLC; 10 µM unless noted,102%
same,growth,786-0 renal; 10 µM unless noted,106%
same,growth,COLO 205 colon; 10 µM unless noted,109%
same,growth,DU-145 prostate; 10 µM unless noted,104%
same,growth,K-562 leukemia; 10 µM unless noted,6.6% (active)
same,growth,MALME-3M melanoma; 10 µM unless noted,84.9%
same,growth,MDA-MB-231 breast; 10 µM unless noted,98.5%
same,growth,RXF 393 renal; 10 µM unless noted,112%
same,growth,SF-268 CNS; 10 µM unless noted,97.1%
same,growth,SF-295 CNS; 10 µM unless noted,95.3%
same,growth,SF-539 CNS; 10 µM unless noted,99.4%
same,growth,UACC-257 melanoma,96%
